# Measured values: PubChem BioAssay AID1159580 (chemical genetic matrix, 2015)
# Hit rate of the full screen: of about 5,500 compounds, about 2,000 (36%) were called active. Roughly 18% stayed inconclusive and do not appear here. Some of the results follow. Unmarked numbers belong to inactive results. Rule as the data show it: active = normalized growth mostly below about 0.91 (no sharp cut-off); inconclusive = no clear call, values can overlap the other calls; inactive = mostly above about 0.92.
# Assay: chemical genetic growth profiling, strain panel (AID 1159580);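 also: tested at 20 µM; growth read once vehicle control cultures reached saturation at 30 °C; 1 = growth at the plate median or of vehicle wells; lower values mean less growth of the strain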
# Conditions: S. cerevisiae deletion strains, growth OD
smiles,measurement,setting,value
O=c1c(O)c(-c2ccccc2)oc2ccccc12,normalized growth,"locus YJL187C, strain SWE1, hits give low values",0.758 (active)
same,normalized growth,"locus YJR043C, strain POL32, hits give low values",0.981
same,normalized growth,"locus YJR066W, strain TOR1, hits give low values",0.766 (active)
same,normalized growth,"locus YJR075W, strain HOC1, hits give low values",0.982
same,normalized growth,"locus YKL009W, strain mrt4, hits give low values",0.988
same,normalized growth,"locus YKL068W, hits give low values",0.988
same,normalized growth,"locus YKL085W, strain MDH1 (second series), hits give low values",0.994
same,normalized growth,"locus YKL085W, strain MDH1, hits give low values",0.994
same,normalized growth,"locus YKL160W, strain elf1, hits give low values",0.678 (active)
same,normalized growth,"locus YKR001C, strain vps1, hits give low values",1.02
same,normalized growth,"locus YKR026C, strain gcn3, hits give low values",0.777 (active)
same,normalized growth,"locus YKR091W, strain srl3, hits give low values",0.82 (active)
same,normalized growth,"locus YLL001W, strain dnm1, hits give low values",0.512 (active)
same,normalized growth,"locus YLL026W, hits give low values",0.354 (active)
same,normalized growth,"locus YLL041C, strain sdh2, hits give low values",0.872 (active)
same,normalized growth,"locus YLR027C, strain aat2, hits give low values",0.681 (active)
same,normalized growth,"locus YLR039C, strain RIC1, hits give low values",1.01
same,normalized growth,"locus YLR058C, strain SHM2, hits give low values",0.977
same,normalized growth,"locus YLR102C, strain apc9, hits give low values",0.997
same,normalized growth,"locus YLR113W, strain HOG1, hits give low values",0.851 (active)
same,normalized growth,"locus YLR221C, strain rsa3, hits give low values",0.612 (active)
same,normalized growth,"locus YLR258W, strain gsy2, hits give low values",0.655 (active)
same,normalized growth,"locus YLR262C, strain YPT6 (second series), hits give low values",0.228 (active)
same,normalized growth,"locus YLR262C, strain YPT6, hits give low values",1
same,normalized growth,"locus YLR268W, strain sec22, hits give low values",1.03
same,normalized growth,"locus YLR320W, strain mms22, hits give low values",0.503 (active)
same,normalized growth,"locus YLR330W, strain CHS5, hits give low values",0.997
same,normalized growth,"locus YLR342W, strain FKS1 (second series), hits give low values",1.01
same,normalized growth,"locus YLR342W, strain FKS1, hits give low values",0.513 (active)
same,normalized growth,"locus YLR357W, strain rsc2, hits give low values",0.584 (active)
same,normalized growth,"locus YLR370C, strain arc18, hits give low values",0.364 (active)
same,normalized growth,"locus YLR371W, strain rom2, hits give low values",0.974
same,normalized growth,"locus YLR384C, strain iki3, hits give low values",0.877 (active)
same,normalized growth,"locus YLR418C, strain cdc73, hits give low values",0.97
same,normalized growth,"locus YML016C, strain PPZ1, hits give low values",1
same,normalized growth,"locus YML032C, strain rad52, hits give low values",0.956
same,normalized growth,"locus YML120C, strain ndi1, hits give low values",0.844 (active)
same,normalized growth,"locus YML124C, strain tub3, hits give low values",0.988
same,normalized growth,"locus YMR058W, strain fet3, hits give low values",0.0896 (active)
same,normalized growth,"locus YMR078C, strain ctf18, hits give low values",0.996
same,normalized growth,"locus YMR125W, strain sto1, hits give low values",0.933
same,normalized growth,"locus YMR129W, hits give low values",0.872 (active)
same,normalized growth,"locus YMR205C, strain PFK2, hits give low values",0.506 (active)
same,normalized growth,"locus YMR223W, strain ubp8, hits give low values",0.965
same,normalized growth,"locus YMR231W, strain pep5, hits give low values",0.128 (active)
same,normalized growth,"locus YMR307W, strain GAS1, hits give low values",0.963
same,normalized growth,"locus YNL067W, strain RPL9B, hits give low values",0.994
same,normalized growth,"locus YNL071W, strain lat1, hits give low values",0.301 (active)
same,normalized growth,"locus YNL128W, strain TEP1, hits give low values",0.966
same,normalized growth,"locus YNL183C, strain NPR1, hits give low values",0.8 (active)
same,normalized growth,"locus YNL209W, strain ssb2, hits give low values",0.159 (active)
same,normalized growth,"locus YNL233W, strain BNI4, hits give low values",1.02
same,normalized growth,"locus YNL248C, strain rpa49, hits give low values",0.567 (active)
same,normalized growth,"locus YNL250W, strain rad50, hits give low values",0.975
same,normalized growth,"locus YNL271C, strain bni1, hits give low values",0.993
same,normalized growth,"locus YNL298W, strain CLA4, hits give low values",0.996
same,normalized growth,"locus YNL307C, strain MCK1, hits give low values",0.995
same,normalized growth,"locus YNL322C, strain KRE1 (second series), hits give low values",0.851 (active)
same,normalized growth,"locus YNR049C, strain mso1, hits give low values",0.616 (active)
same,normalized growth,"locus YNR052C, strain pop2, hits give low values",0.959
same,normalized growth,"locus YOL006C, strain TOP1, hits give low values",1.06
same,normalized growth,"locus YOL012C, strain htz1",0.87
same,normalized growth,"locus YOL147C, strain pex11, hits give low values",0.996
same,normalized growth,"locus YOR001W, strain rrp6, hits give low values",0.805 (active)
same,normalized growth,"locus YOR061W, strain CKA2, hits give low values",0.966
same,normalized growth,"locus YOR069W, strain VPS5, hits give low values",0.999
same,normalized growth,"locus YOR070C, strain gyp1, hits give low values",0.561 (active)
same,normalized growth,"locus YOR080W, strain dia2, hits give low values",0.689 (active)
same,normalized growth,"locus YOR083W, strain WHI5, hits give low values",0.565 (active)
same,normalized growth,"locus YOR106W, strain vam3, hits give low values",0.163 (active)
same,normalized growth,"locus YOR136W, strain idh2, hits give low values",0.991
same,normalized growth,"locus YOR144C, strain elg1, hits give low values",0.982
same,normalized growth,"locus YOR184W, strain ser1, hits give low values",0.988
same,normalized growth,"locus YOR231W, strain MKK1, hits give low values",0.834 (active)
same,normalized growth,"locus YOR265W, strain rbl2, hits give low values",0.467 (active)
same,normalized growth,"locus YOR270C, strain vph1, hits give low values",0.16 (active)
same,normalized growth,"locus YOR290C, strain snf2, hits give low values",0.589 (active)
same,normalized growth,"locus YOR316C, strain cot1, hits give low values",0.986
same,normalized growth,"locus YPL051W, strain arl3, hits give low values",0.262 (active)
same,normalized growth,"locus YPL078C, strain atp4, hits give low values",0.553 (active)
same,normalized growth,"locus YPL106C, strain sse1, hits give low values",0.676 (active)
same,normalized growth,"locus YPL240C, strain hsp82, hits give low values",0.762 (active)
same,normalized growth,"locus YPL256C, strain CLN2, hits give low values",0.886
same,normalized growth,"locus YPR119W, strain clb2, hits give low values",0.992
same,normalized growth,"locus YPR141C, strain kar3, hits give low values",0.993
same,normalized growth,"locus YPR163C, strain tif3, hits give low values",0.984
same,normalized growth,"locus YPR167C, strain met16, hits give low values",0.978
same,normalized growth,"strain wtn01, hits give low values",1.05
